According to the supplement of paper PMC13380429:
Unmarked numbers belong to inactive results.

System: Vero E6 infected with SARS-CoV-2
Experiment: inhibition of SARS-CoV-2 cytopathic effect; higher = more antiviral protection, active = above 15
Conditions: 48 h

SMILES | inhibition of SARS-CoV-2 cytopathic effect (1 nM) [%] | inhibition of SARS-CoV-2 cytopathic effect (8.33 nM) | inhibition of SARS-CoV-2 cytopathic effect (100 nM) | inhibition of SARS-CoV-2 cytopathic effect (833.33 nM) [%] | inhibition of SARS-CoV-2 cytopathic effect (10000 nM) [%]
CNC(=O)c1ccc2c(c1)CCO[C@H]2CCN1CCN(c2ccc(C(N)=O)cc2)CC1 | 1.05 | -0.55% | 1.37% | -1.27 | 3.34
CC(=O)OCC(=O)[C@@]1(O)CC[C@H]2[C@@H]3CCC4=CC(=O)C=C[C@]4(C)[C@@]3(Cl)[C@@H](Cl)C[C@@]21C [dichlorisone-acetate] | -1.93 | -2.25% | -3.39% | -2.97 | -2.91
CC(C)c1cccc2c(-c3ccccc3)cc(-c3ccc(-c4ccc(C(=O)O)cc4)[nH]3)nc12 | 5.04 | 4.89% | 3.09% | 5.27 | 3.56
CC(C)[C@H]1c2ccc(F)cc2CC[C@@]1(CCN(C)CCCc1nc2ccccc2[nH]1)OC(=O)C1CC1 | 1.78 | 2.76% | 7.24% | -2.65 | -19.3
C[C@@H](O[C@H]1OCCN(Cc2nn(P(=O)(O)O)c(=O)[nH]2)[C@H]1c1ccc(F)cc1)c1cc(C(F)(F)F)cc(C(F)(F)F)c1 [fosaprepitant-dimeglumine] | -0.45 | 3.23% | 1% | -0.01 | -0.52
COc1cc2c(cc1O)C(CCc1ccc(Cl)cc1)N(C)CC2 (stereo not given) | 0.21 | 2.27% | 0.29% | 0 | 0.49
Cc1ncc([N+](=O)[O-])n1CC(C)O (stereo not given) [secnidazole] | -4.41 | -8.4% | -5.52% | -10.4 | -9.47
O=C(/C=C/N1C[C@H]2C[C@@H]1CN2c1ccccn1)c1ccccc1O | -0.57 | -1.55% | -0.95% | -5.12 | -2.56
COc1ccc(-c2cc(=O)c3c(OC)c(OC)c(OC)c(OC)c3o2)cc1 [tangeritin] | 2.13 | 0.56% | -0.23% | 0.3 | -0.52
O=[N+]([O-])c1cccc2cn[nH]c12 [7-nitroindazole] | -1.89 | 1.76% | 3.57% | 4.56 | -1.2
Cc1[nH]cnc1-c1ccc(Cl)cc1 [lofemizole] | -0.61 | -0.4% | 150% (active) | 0.04 | -0.36
CCOc1ccc2nc3cc(N)ccc3c(N)c2c1 [ethacridine-lactate-monohydrate] | -0.84 | 0.62% | 0.77% | -1.28 | 0.22
COc1ccc(-c2nc3cc(C4=NNC(=O)CC4C)ccc3[nH]2)cc1 (stereo not given) [pimobendan] | 2.75 | -1.84% | -1.74% | -1.51 | -0.67
CCCCCCCCCCCCCCC[C@@H](O)[C@@H](N)CO [safingol] | 3.01 | 0.67% | 1.42% | 2.02 | -4.84
COC(=O)CCc1ccc(OCC(O)CNC(C)C)cc1 (stereo not given) [esmolol] | 0.17 | 0.64% | -0.39% | 0.07 | -0.39
O[C@@H](COc1cccc2ncccc12)CN1CCN([C@@H]2c3ccccc3[C@@H]3[C@H](c4ccccc42)C3(F)F)CC1 [zosuquidar] | -0.36 | 1.65% | 0.11% | 0.85 | -3.28
CC[C@@H](CO)NC(=O)[C@@H]1C=C2c3cccc4[nH]cc(c34)C[C@H]2N(C)C1 [methylergometrine] | -0.77 | 0.44% | -0.17% | 0.13 | 0
OCc1cccnc1 [nicotinyl-alcohol-tartrate] | -0.34 | -0.51% | -0.17% | 0.73 | -0.73
Cc1cccc(C)c1NC(=O)/N=C1\CCCN1C [xilobam] | -1.73 | -0.97% | 1.82% | -0.83 | 1.68
Nc1nc(=O)c(Br)c(-c2ccccc2)[nH]1 [bropirimine] | -2.33 | 1.04% | 1.75% | -0.1 | -0.45

SMILES | inhibition of SARS-CoV-2 cytopathic effect (1 nM) [%] | inhibition of SARS-CoV-2 cytopathic effect (8.33 nM) | inhibition of SARS-CoV-2 cytopathic effect (100 nM) | inhibition of SARS-CoV-2 cytopathic effect (833.33 nM) [%] | inhibition of SARS-CoV-2 cytopathic effect (10000 nM) [%]
O=S(=O)(O)c1ccc(-c2c3nc(c(-c4ccc(S(=O)(=O)O)cc4)c4ccc([nH]4)c(-c4ccc(S(=O)(=O)O)cc4)c4nc(c(-c5ccc(S(=O)(=O)O)cc5)c5ccc2[nH]5)C=C4)C=C3)cc1 | -2.9 | -2.68% | -5.47% | -6.51 | -7.03
COc1ccc(S(=O)(=O)N2CCC[C@H]2C(=O)Nc2cc(C)cc(C)c2)cc1 | -4.61 | -4.21% | -5.02% | -4.87 | 1.64
C/C1=C/C[C@@H](/C(C)=C/c2csc(C)n2)OC(=O)C[C@H](O)C(C)(C)C(=O)[C@H](C)[C@@H](O)[C@@H](C)CCC1 [epothilone-D] | 2.13 | -0.55% | -1.83% | -0.53 | -1.4
CC(=O)SC[C@@H](Cc1ccccc1)C(=O)NCC(=O)OCc1ccccc1 (racemic) [racecadotril] | 1.48 | 1.8% | 0.82% | 1.15 | -5.3
COc1cc(OC)c(C(=O)CCCCN2CCC3(CC2)NC(=O)NC3=O)cc1NS(=O)(=O)c1ccc(C(F)(F)F)cc1 | 0.4 | 0.2% | -0.19% | 0.81 | 0.94
CC(=O)O/N=C1\C(=O)N(Cc2cc(Cl)ccc2Cl)c2ccc(Cl)cc21 | -1.23 | 0.39% | 0.49% | 3.77 | 4.47
O=C(CCBr)N1CCN(C(=O)CCBr)CC1 [pipobroman] | 0.26 | -0.92% | -3.06% | -6.9 | -3.48
NC(=O)c1cnc2[nH]ccc2c1N[C@@H]1[C@@H]2CC3C[C@H]1C[C@@](O)(C3)C2 | -1.55 | -1.31% | -1.46% | -0.12 | -1.65
Cc1cc2c(F)c(Oc3ncnn4cc(OC[C@@H](C)OC(=O)[C@H](C)N)c(C)c34)ccc2[nH]1 [brivanib-alaninate] | -0.11 | 4.65% | 1.96% | -0.19 | -7.17
O=C1c2ccccc2C(=O)C1c1ccc(Cl)cc1 [chlorindione] | -5.54 | -6.24% | -3.27% | 0.64 | 0.34
N[C@H](CO)C(=O)O [D-serine] | -1.38 | 1.46% | -1.84% | -1.45 | 1.69
CC(=O)c1cnc2ccc(-c3cc(Cl)c(O)c(Cl)c3)nc2c1N[C@H]1CC[C@H](CN(C)C)CC1 | -1.51 | 0.72% | -1.37% | 0.11 | -5.46
CCCn1c(=O)c(C)cn2nc(N)nc12 | 3.43 | 2.31% | -0.1% | 2.28 | -2.15
N#Cc1ccc(C2CCCc3cncn32)cc1 (stereo not given) [fadrozole] | 1.9 | 0.56% | -1.22% | -4.4 | -0.19
O=S(=O)(O)CCS [mesna] | 2.64 | 4.29% | 1.16% | 5.57 | 0.95
CCC[C@@H]1CC2=CC(=O)CC[C@]2(C)[C@H]2CC[C@@]3(C)[C@@H](CC[C@@]3(O)CCC(=O)O)[C@H]12 | 1.5 | 15.1% (active) | 3.45% | -4.91 | 1.68
C[C@@H]1CC(=O)NN=C1c1ccc(NN=C(C#N)C#N)cc1 [levosimendan] | -0.58 | 0.74% | 0.3% | 1.84 | 1.18
O=C1CC2(CCCC2)CC(=O)N1CCCCNC[C@H]1COc2ccccc2O1 (racemic) | 2.83 | -1.41% | -1.75% | -0.98 | -5.48
CN1CCN(CC(=O)N2c3ccccc3C(=O)Nc3cccnc32)CC1 [pirenzepine] | -0.09 | -0.92% | -2.09% | -0.6 | -1.86
